A short description of experiment [1]: inhibitors of TNFa-induced NFkB p65 translocation, primary screen, imaging, HUVEC, MLSMR starter and 10KST1 sets (AID 438;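 active = inhibition above 20% together with a positive visual image hit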;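 note: compound added about 3h40 before a 20 min TNFalpha stimulation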;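 for inhibition: signal is the nuclear over cytoplasmic p65 intensity ratio per well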). The following applies: HUVEC TNFa-induced p65 nuclear translocation; cell count: measured here: nuclei count (cytotoxicity indicator), at 2.08 µM; inhibition: at 2 µM, stronger effect = higher value, 0% TNFa-plus-vehicle, 100% no-TNFa wells.
Experiment [2] can be described thus: endothelial E-selectin expression blockers – imaging, HUVEC, immunofluorescence, MLSMR starter and 10KST1 sets, primary screen (AID 487;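 active = visually confirmed hit in the image check and inhibition above 20%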;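 for inhibition: signal is fraction of cell area covered by stained E-selectin grains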;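 for nuclei count: 100% = median nuclei count of all wells on the same plate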). The following applies: HUVEC TNFalpha-induced E-selectin immunofluorescence imaging, at 2 µM; inhibition: stronger effect = higher value; nuclei count: measured here: cell number, toxicity.
A short description of experiment [3]: Primary imaging screen for DUSP6 inhibitors that restore phospho-Erk in transfected HeLa cells, chemical complementation (AID 609;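 active = compounds giving at least 50% inhibition in the cell-based MKP-3 phosphatase rescue imaging test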;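 for inhibition: phospho-Erk level distribution per well compared with pooled transfected vehicle control wells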). The conditions noted are these: HeLa MKP-3 transfected, phospho-Erk imaging KS statistic, at 10 µM, cells stimulated with TPA for 15 min.
Experiment [4] has as its target Dual specificity protein phosphatase 6 (Homo sapiens) (UniProt Q16828). The experiment is described as above. The following applies: HeLa MKP-3 transfected, phospho-Erk imaging KS statistic; at 10 µM; stronger effect = higher value; cells stimulated with TPA for 15 min.
The target in experiment [5] is Voltage-gated potassium channel subunit beta-2 (Rattus norvegicus) (UniProt P62483). Briefly: inhibitors of rat Kvbeta2 reductase activity – biochemical, NADPH fluorescence, primary screen (AID 622;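 active = fluorescence slope higher than the sample average by over 3 SD, cut at about -0.22 in these data, passing the limit was not always enough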;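 note: slope of raw intensity against log time taken from 70 to 1610 s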). The conditions noted are these: recombinant KvBeta, 4-cyanobenzaldehyde reduction, at 10 µM, stronger effect = higher value.
Chain of Voltage-gated potassium channel subunit beta-2 (Rattus norvegicus) (P62483 whole entry, looked up): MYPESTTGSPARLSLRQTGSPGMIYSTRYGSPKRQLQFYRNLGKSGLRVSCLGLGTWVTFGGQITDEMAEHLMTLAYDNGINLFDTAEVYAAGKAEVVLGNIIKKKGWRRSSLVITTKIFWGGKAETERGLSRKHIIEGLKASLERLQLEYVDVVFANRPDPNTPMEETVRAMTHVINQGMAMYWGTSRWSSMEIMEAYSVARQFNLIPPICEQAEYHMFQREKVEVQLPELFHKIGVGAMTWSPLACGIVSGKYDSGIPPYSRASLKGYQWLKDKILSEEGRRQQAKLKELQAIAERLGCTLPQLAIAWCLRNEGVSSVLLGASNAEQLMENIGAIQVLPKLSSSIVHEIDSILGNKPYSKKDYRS
The target is the same in experiment [6]. Briefly: enhancers of rat Kvbeta2 NADPH turnover – biochemical, NADPH fluorescence, primary screen (AID 623).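 Note: fluorescence intensity change per second fitted from 20 to 320 s.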 The conditions noted are these: Recombinant KvBeta, NADPH fluorescence decrease slope, 10 min; at 10 µM; stronger effect = lower value.
Experiment [7] addresses Muscarinic acetylcholine receptor M4 (Homo sapiens) (UniProt P08173). Briefly: M4-linked GIRK flux change, two-sided – cell-based, HEK293 M4/GIRK, thallium flux, BTC-AM, M4 allosteric agonist project, primary screen (AID 625;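 active = fluorescence slope after compound addition differing from the mean of all tested samples at 99.7% confidence, mostly higher but some lower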;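 note: thallium influx through GIRK channels coupled to M4 in HEK293 cells with BTC-AM dye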). The conditions noted are these: at 10 µM, actives lie on both sides.
Experiment [8] in a line: inhibitors of larval lipid processing in zebrafish, primary screen, whole organism, PED6 fluorescence, gall bladder and intestine (AID 686;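 active = a full or partial loss of lipid-probe fluorescence in the fish gall bladder, intestine or both, judged by eye; inactive = no fluorescence loss, or compound toxic to the fish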;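 note: larvae 5 to 7 days old with five fish per well; signal comes from phospholipase A2 cleavage of quenched PED6 carried via bile; overnight exposure to compound and PED6 before scoring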). The conditions noted are these: Zebrafish larvae PED6 lipid processing, fluorescence scoring; screened at 20 µM (by protocol).
Experiment [9] in a line: loss of swimming-algae plug formation – whole organism, Chlamydomonas reinhardtii, WT vs cilia-less mutant, absorbance, 96-well, primary screen (AID 463189;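 active = inhibition at or above 50% relative to wild type and mutant plate controls; inactive = inhibition below 50%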;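 note: 0% = wild type cc124 cells in DMSO and 100% = ciliumless bld1 mutant cells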). The following applies: Chlamydomonas reinhardtii gravitaxis, OD600 absorbance, 2 days; at 10 µM; stronger effect = higher value.
The nature of experiment [10]: reduction of polyQ htt aggregates in cells – imaging, exon1htt(103Q)mCFP cells, high-content imaging, primary screen (AID 483;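 active = visual image review flags a hit and inhibition of aggregation exceeds 20%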;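 note: compound exposure lasted 3 days before fixation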;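 for nuclei count: percent of the per-plate median nuclei count of sample wells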). The conditions noted are these: exon1htt(103Q)mCFP cell line, aggregate imaging, at 2 µM; inhibition of aggregation: stronger effect = higher value; nuclei count: measured here: cell count, toxicity.
Experiment [11] addresses Alpha-2C adrenergic receptor (Homo sapiens) (UniProt P18825). Briefly: compounds altering alpha2C-coupled GIRK flux – cell-based, HEK293 alpha2C/GIRK1/2, thallium flux, primary screen (AID 624;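 active = fluorescence slope after compound addition differing from the mean of all screened samples at 99.7% confidence, in either direction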;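 note: slope of fluorescence ratio to pre-addition baseline per second over 15 to 24 s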). The conditions noted are these: thallium flux BTC fluorescence, at 10 µM, actives lie on both sides.
A short description of experiment [12]: blockers of RIG-like receptor reporter activation – cell-based, Sendai virus stimulus, luciferase, 10K MLSCN set, TLR/RLR signaling modifier project, primary screen (AID 602276;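 active = inhibition at or above 50% at 10 µM; inactive = inhibition below 50%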;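 note: firefly luciferase from ISG56 promoter only with Renilla not read in this screen; 0% = Sendai virus plus DMSO and 100% = medium plus DMSO without virus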). The following applies: HEK293 RL24 IRF3 luciferase reporter, at 10 µM, stronger effect = higher value. A general note: A reporter such as luciferase makes a cellular process visible.
Experiment [13] is described as follows: TLR3 IRF3 reporter activation blockers – cell-based, poly I:C stimulus, luciferase, 10K MLSCN set, primary screen (AID 602277;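 active = inhibition of the reporter signal at or above 50%; inactive = inhibition below 50%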). The conditions noted are these: HEK293-TLR3 RL24 IRF3 luciferase reporter, at 10 µM, stronger effect = higher value.

Structures are written as SMILES. Calls of active or inactive are those of the source.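 Rule for the calls, unless noted: active = NADPH fluorescence slope more negative than the mean of all samples by about 3 SD, 99.7% confidence; inactive = the rest.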

Chain of Alpha-2C adrenergic receptor (Homo sapiens) (P18825 whole entry, looked up): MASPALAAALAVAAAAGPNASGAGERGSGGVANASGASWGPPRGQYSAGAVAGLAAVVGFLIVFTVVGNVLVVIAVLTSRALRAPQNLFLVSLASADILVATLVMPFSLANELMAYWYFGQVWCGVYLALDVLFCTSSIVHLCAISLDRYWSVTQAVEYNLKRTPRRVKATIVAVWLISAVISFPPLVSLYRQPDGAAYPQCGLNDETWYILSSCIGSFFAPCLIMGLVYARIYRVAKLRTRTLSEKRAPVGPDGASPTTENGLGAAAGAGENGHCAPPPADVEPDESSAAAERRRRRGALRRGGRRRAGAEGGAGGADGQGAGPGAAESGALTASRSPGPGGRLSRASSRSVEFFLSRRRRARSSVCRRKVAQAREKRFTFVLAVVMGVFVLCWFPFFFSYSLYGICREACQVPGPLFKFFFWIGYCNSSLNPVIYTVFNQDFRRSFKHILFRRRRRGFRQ
Chain of Muscarinic acetylcholine receptor M4 (Homo sapiens) (P08173 whole entry, looked up): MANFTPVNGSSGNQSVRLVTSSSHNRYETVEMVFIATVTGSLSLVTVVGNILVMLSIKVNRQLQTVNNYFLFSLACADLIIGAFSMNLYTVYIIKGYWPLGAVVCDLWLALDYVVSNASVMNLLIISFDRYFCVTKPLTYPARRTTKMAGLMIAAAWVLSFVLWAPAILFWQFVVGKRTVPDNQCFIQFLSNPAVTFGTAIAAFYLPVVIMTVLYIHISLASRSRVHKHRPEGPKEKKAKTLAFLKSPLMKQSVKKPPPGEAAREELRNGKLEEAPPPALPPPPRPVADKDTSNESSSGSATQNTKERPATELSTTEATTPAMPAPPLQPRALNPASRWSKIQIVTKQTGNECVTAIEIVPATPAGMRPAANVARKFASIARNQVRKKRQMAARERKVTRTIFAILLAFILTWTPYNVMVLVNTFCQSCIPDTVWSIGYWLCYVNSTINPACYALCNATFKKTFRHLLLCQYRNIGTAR
Chain of Dual specificity protein phosphatase 6 (Homo sapiens) (Q16828 whole entry, looked up): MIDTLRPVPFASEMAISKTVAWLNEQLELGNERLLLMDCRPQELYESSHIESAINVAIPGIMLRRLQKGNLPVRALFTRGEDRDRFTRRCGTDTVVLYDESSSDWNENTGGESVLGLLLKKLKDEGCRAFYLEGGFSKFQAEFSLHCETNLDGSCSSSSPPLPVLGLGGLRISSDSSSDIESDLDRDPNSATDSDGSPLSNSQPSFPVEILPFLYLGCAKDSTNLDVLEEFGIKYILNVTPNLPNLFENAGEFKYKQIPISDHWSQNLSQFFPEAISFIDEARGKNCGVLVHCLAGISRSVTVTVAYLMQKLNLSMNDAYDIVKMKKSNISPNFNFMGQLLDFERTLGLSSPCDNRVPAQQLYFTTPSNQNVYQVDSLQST

As a reminder, the inhibition is the relative decrease from the control value, in per cent. With `Cc1ccc(NC(=O)c2cc(N3CCOCC3)nc3ccccc23)cc1`, in experiment [1], the cell count is 674. Also, the inhibition is -10.2% (inactive) in [1], -16.8% (inactive) in experiment [4] and 19% (inactive) in experiment [9]. The molecule also came in with a nuclei count in experiment [2] of 174%. The z-score in experiment [3] (measured here: cell density z-score) is 0.315; in [3] (measured here: nuclear c-Myc green intensity z-score), 1.28; in experiment [3] (measured here: nuclear pErk red intensity z-score, stronger effect = higher value), 0.543. In addition, the fluorescence slope in experiment [5] was -0.393 (inactive); in [7], 0.00495 (inactive). Further, the NADPH fluorescence slope in experiment [6] is -2.7e-05 (inactive). Further, in [8], the molecule was called inactive.

As for `O=C1c2ccccc2S(=O)(=O)N1Cc1nnc(-c2ccccc2Br)o1`, the cell count in [1] came out at 536. Further, the inhibition was -4.9% (inactive) in experiment [1], 51.8% (active) in experiment [2], 16.6% (inactive) in experiment [12] and 20.8% (inactive) in experiment [13]. Further, the inhibition of aggregation in [10] is -9.2% (inactive). Besides, the nuclei count in experiment [10] was 106%; in experiment [2], 99.5%. In experiment [5], the fluorescence slope is -0.488 (inactive). In experiment [6], the NADPH fluorescence slope is -6e-05 (inactive). Besides, the slope in experiment [11] is 0.00709 (inactive).

As to `CN(C)S(=O)(=O)c1ccc(/C(O)=C2/C(=O)C(=O)N(CCN3CCCCC3)C2c2cccnc2)cc1` (stereo not drawn), the cell count in experiment [1] was determined as 391. Further, the inhibition in experiment [1] is 5.5% (inactive); in [2], -68.5% (inactive); in experiment [12], -17.9% (inactive); in experiment [13], -24% (inactive). Further, the inhibition of aggregation in experiment [10] is 5.7% (inactive). For the same molecule, the nuclei count in experiment [10] came to 88.2%; in [2], 113%. For the same molecule, the fluorescence slope in [5] was -0.396 (inactive). Besides, the NADPH fluorescence slope in experiment [6] is 2e-05 (inactive). For the same molecule, in experiment [11], the slope was 0.00576 (inactive).

Turning to `O=C(NCc1ccc2c(c1)OCO2)c1ccccn1`, the cell count in experiment [1] was 345. In addition, the inhibition in experiment [1] is -2% (inactive); in [2] it was 5.4% (inactive); in [12], -23.2% (inactive); in [13] it was -28.1% (inactive). Further, the inhibition of aggregation in experiment [10] is 18.9% (inactive). Further, the results for the nuclei count in experiment [10] and in [2] were 100% and 122%, respectively. The fluorescence slope in experiment [5] was -0.375 (inactive). Moreover, the NADPH fluorescence slope in experiment [6] is 4.1e-05 (inactive). In experiment [11], the slope is 0.00534 (inactive).

With `O=C(NCCCNC(=O)c1ccccn1)c1ccccn1`, the cell count in experiment [1] was 711. For the same molecule, the inhibition was -11.9% (inactive) in experiment [1], -77.9% (inactive) in experiment [2], 15.1% (inactive) in [12] and 20% (inactive) in [13]. The inhibition of aggregation in experiment [10] is -10.1% (inactive). Besides, the results for the nuclei count in experiment [10] and in experiment [2] were 97.9% and 105%, respectively. For the same molecule, the fluorescence slope in experiment [5] is -0.491 (inactive). Also, in [6], the NADPH fluorescence slope is -7e-05 (inactive). Moreover, the slope in experiment [11] is 0.00516 (inactive).

In the case of `O=C(CCN1C(=O)COc2ccccc21)N1CCN(c2ccccn2)CC1`, the cell count in experiment [1] was determined as 690. Besides, the inhibition in experiment [1] was -8.6% (inactive); in [2], -176% (inactive); in experiment [12], 10.4% (inactive); in experiment [13] it was 14.6% (inactive). Moreover, the inhibition of aggregation in experiment [10] is -0.4% (inactive). Moreover, the figures for the nuclei count in [10] and in experiment [2] were 101% and 132%, respectively. In addition, in [5], the fluorescence slope is -0.591 (inactive). Further, the NADPH fluorescence slope in experiment [6] was 5.1e-07 (inactive). Also, in experiment [11], the slope is 0.00618 (inactive).

In the case of `COc1ccc(N2C(=O)C(Cl)=C(N3CCCC3)C2=O)cc1`, the cell count in [1] worked out at 446. In addition, the inhibition in experiment [1] is 10.1% (inactive); in [2], 25.6% (inactive); in experiment [12], -5.83% (inactive); in [13] it was -8.61% (inactive). The inhibition of aggregation in [10] was -0.8% (inactive). Besides, the results for the nuclei count in experiment [10] and in experiment [2] were 101% and 100%, respectively. The fluorescence slope in experiment [5] is -0.29 (inactive). Moreover, the NADPH fluorescence slope in experiment [6] was -4.2e-05 (inactive). In [11], the slope is 0.00536 (inactive).

The record behind these values is PubChem BioAssay.
